For 30 compounds, z-score and composite z-score results are on record in PubChem BioAssay.

Tested on in one test: not listed separately
In words: mitochondrial membrane potential change in A549 cells, profiling panel, cell-based, JC-1 fluorescence, basal, 24 h, 100 nL (AID 1138).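 Further: A549 lung adenocarcinoma cells under basal conditions with no added stimulus; test concentration not given here.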 To be noted: higher = more signal.
As to `COCCOC(=O)N1C(=O)[C@@]2(c3cc(C#CC4=CCCCC4)ccc31)[C@H](C(N)=O)[C@H]1C(=O)O[C@H](c3ccccc3)[C@H](c3ccccc3)N1[C@@H]2c1ccc(O)cc1`, the z-score was -1.1.
As for `O=C1O[C@@H](c2ccccc2)[C@@H](c2ccccc2)N2[C@@H](c3ccc(OCCO)cc3)[C@]3(C(=O)Nc4ccc(C#CC5=CCCCC5)cc43)[C@@H](C(=O)N3CCCCCCC3)[C@H]12`, the z-score was -1.02.
`COc1ccc([Si](C)(C)[C@@H]2[C@@H](CCn3cc([C@H](O)c4ccccc4)nn3)O[C@]3(C(=O)N(Cc4cccc(N5CCC5=O)c4)c4ccccc43)[C@H]2C)cc1` displayed a z-score of 2.21.

The next test deals with Lefty1. Nature of the test: Lefty1 binders on small-molecule microarrays, primary screen, biochemical, small-molecule microarray, 635/667 nm fluorescence (AID 1139). To be noted: small-molecule microarray binding, fluorescence 635/667; higher = more signal.
Consider `COc1ccc([Si](C)(C)[C@@H]2[C@@H](CCO)O[C@]3(C(=O)N(Cc4cccc(N5CCOC5=O)c4)c4ccccc43)[C@H]2C)cc1`, for which the composite z-score is 0.26.
On the same count and under the same terms, as for `COCCOC(=O)N1C(=O)[C@@]2(c3ccccc31)[C@H](C(N)=O)[C@H]1C(=O)O[C@H](c3ccccc3)[C@H](c3ccccc3)N1[C@@H]2c1ccc(O)cc1`, the figure is 0.429; as for `O=C1C[C@@](C(=O)NCc2ccccc2)(c2ccc([N+](=O)[O-])cc2)[C@@H](c2ccc(CO)cc2)N1CC12CC3CC(CC(C3)C1)C2`, 0.943.
The compound `COCC(=C=CC[C@H](O)c1cccc(OCCO)c1)CCO` gave a composite z-score of 1.48.
The same measure, in the same setting: the result for `COCCCNC(=O)[C@@]1(Cc2ccccc2CN=[N+]=[N-])N=C(c2ccc(OCCCO)cc2)O[C@H]1c1ccccc1CN=[N+]=[N-]` reads 0.0147; that for `COC(=O)[C@]1(Cc2ccccc2)N=C(c2ccc(OCCCO)cc2)O[C@@H]1c1ccccc1N=[N+]=[N-]`, 0.83.
`COC(=O)[C@@]1(Cc2ccc(F)cc2)[C@H]2c3cc(C(=O)N(C)C)n(Cc4ccc(C)o4)c3C[C@H]2CN1C(=O)c1ccccc1`: the composite z-score is -1.2.
As to `CC(C)=CCCC(C)=CC(O)C1C=CC2C(=O)N(c3ccccc3)C(=O)C2N1Nc1ccc(C(C)C)cc1` (stereo not given), the composite z-score came out at 0.262.
With `COc1ccccc1CN1C(=O)c2ccccc2[C@@H](C(=O)NCc2ccccc2)[C@@H]1c1ccc(CO)cc1`, the composite z-score worked out at 0.423.
For the compound `CC#CC(=O)Oc1ccc(Br)cc1C=CC(=O)OCC`, the composite z-score was 0.0606.
Compound `O=C(NC1CC1)[C@@H]1c2ccccc2C(=O)N(C2Cc3ccccc3C2)[C@H]1c1ccc(CO)cc1` had a composite z-score of 0.294.
`COCCCNC(=O)[C@@H]1c2ccccc2C(=O)N(Cc2ccccc2OC)[C@H]1c1ccc(CO)cc1` returned a composite z-score of 1.07.
The same measure, in the same setting: as for `O=C(O)[C@H](Cc1ccccc1)n1cc(-c2ccccc2)nn1`, the figure is 0.206; as for `C=CC[C@]1(C(=O)NCc2ccccc2)N=C(c2ccc(OCCCO)cc2)O[C@H]1c1ccccc1CN=[N+]=[N-]`, 0.497; as for `CN1C(=O)C2C=CC(C(O)c3ccc(F)cc3)N(N(c3ccccc3)c3ccccc3)C2C1=O` (stereo not given), -0.128.
As for `C=CCC(OC(C)=O)[C@@H]1[C@@H](N(Cc2ccc(-c3cccc(C(F)(F)F)c3)o2)C(=O)Cc2ccc(OC)cc2)c2cc(OCCCO)ccc2N1C(=O)c1ccc2ccccc2c1` (stereo not given in full), the composite z-score turned out to be 0.199.
The same measure, in the same setting: as for `CN(C)CCCCCCNC(=O)[C@@H]1C[C@@H]2C(=O)N[C@@H](CCCC[N+](C)(C)C)C(=O)N2[C@@H]1c1ccc(O)cc1`, the figure is 0.798; as for `CC(C)CNC(=O)[C@@]1(Cc2ccccc2I)c2ccccc2C(=O)N(Cc2ccccc2C(F)(F)F)[C@H]1c1ccc(CO)cc1`, -0.639.
As to `C=CC[C@]1(C(N)=O)N=C(c2ccc(OCCCO)cc2)O[C@H]1c1ccccc1`, the composite z-score was -0.664.
Same read-out and setting: as for `COCCCNC(=O)[C@@]1(Sc2ccc(C)cc2)CC(=O)N(Cc2ccccc2Cl)[C@@H]1c1ccc(CO)cc1`, the figure is 1.13; as for `CCCC=C(CCC)[C@@H](NC(=O)OCC(C)C)c1ccccc1`, 0.822.
Still for that read-out and setting: the result for `OCC1C=C(/C=C/c2ccccc2)CN1Cc1ccccc1Br` (stereo not given) reads 1.51; that for `CN1C(=O)C2C=CC(C(O)C=Cc3ccc([N+](=O)[O-])cc3)N(Nc3ccccc3)C2C1=O` (stereo not given), 0.637.
Consider `COC(=O)[C@@]1(Cc2ccccc2)[C@H]2c3cc(C(=O)N4CCCC4)n(Cc4ccc(O)c(OC)c4)c3C[C@H]2CN1C(=O)c1ccccc1`, for which the composite z-score is -0.0456.
Still for that read-out and setting: the result for `CN(C)CCCCCCNC(=O)[C@@H]1C[C@@H]2C(=O)N3CCC[C@H]3C(=O)N2[C@@H]1c1ccc(O)cc1` reads 1.72; that for `C[N+](C)(C)CCCC[C@@H]1NC(=O)[C@H]2C[C@@H](C(=O)NCCCCCCNC(=O)CS)[C@@H](c3ccc(O)cc3)N2C1=O`, 0.0544; that for `COC(=O)C(CC#Cc1ccc2c(c1)[C@]1(C(=O)N2)[C@H](c2ccccc2OCCO)N2[C@H](c3ccccc3)[C@H](c3ccccc3)OC(=O)[C@H]2[C@@H]1C(=O)O)C(=O)OC`, 0.284.
